From PubChem BioAssay (NCI) come the findings set out here.

Test systems include SNB-75 CNS; SNB-19 CNS; U251 CNS; PC-3 prostate; SK-MEL-5 melanoma; UACC-62 melanoma; LOX IMVI melanoma; SK-MEL-28 melanoma; SK-MEL-2 melanoma; EKVX NSCLC; SN12C renal; UO-31 renal; TK-10 renal; ACHN renal; CAKI-1 renal; A498 renal; CCRF-CEM leukemia; MOLT-4 leukemia; SR leukemia.
Holding throughout (assay): NCI-60 one-dose screen, 48 h (100 = growth as untreated, 0 = no growth, -100 = all killed)
Common to all, as to conditions: 10 µM

This is part of a sample that, as a whole, favours compounds with a hit. Of some 83,000 tested, about 20% had one in any assay.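 How to read the values: 0–100, growth inhibition (40 = 60% inhibited); 0, no net growth; -100 to 0, cell death (-40 = 40% of starting cells died; -100 = all dead).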 Values without a mark were called inactive. The source made the active and inactive calls. Rule for the calls: active = growth percent below 10; inactive = the rest.

Turning to `Nc1ccc2cc(S(=O)(=O)O)cc(O)c2c1N=Nc1ccc(F)cc1`, the growth is 123% in the assay with SNB-75 CNS; 104% with SNB-19 CNS; 115% with U251 CNS; 91.5% in the assay on PC-3 prostate; 108% in the assay with SK-MEL-5 melanoma; 96% with UACC-62 melanoma. The growth was 93.5% in the assay on LOX IMVI melanoma; 132% with SK-MEL-28 melanoma; 101% in the assay with SK-MEL-2 melanoma; 107% with EKVX NSCLC; 112% in the assay with SN12C renal; 51.3% with UO-31 renal. The growth is 123% with TK-10 renal; 99.7% with ACHN renal; 108% in the assay on CAKI-1 renal; 129% in the assay on A498 renal; 106% in the assay with CCRF-CEM leukemia; 99.8% in the assay with MOLT-4 leukemia.
Regarding `FC(F)(F)c1ccc2nc(-c3nc(-c4ccccc4)n4ccccc34)[nH]c2c1`, the growth in the assay on SNB-75 CNS is 66.9%; in the assay with SNB-19 CNS, 116%; with U251 CNS it was 59.5%; in the assay with PC-3 prostate it was 39.6%; in the assay on SK-MEL-5 melanoma, 84.1%; with UACC-62 melanoma, 103%. The growth in the assay with LOX IMVI melanoma is 20.6%; in the assay on SK-MEL-28 melanoma, 98.4%; with SK-MEL-2 melanoma, 81.6%; in the assay with SN12C renal, 53%; in the assay with UO-31 renal, 80.9%; in the assay with TK-10 renal, 94.2%. Further, the growth was 81.1% in the assay with ACHN renal; 99.9% with CAKI-1 renal; 107% with A498 renal; 52% in the assay on CCRF-CEM leukemia; 47.8% in the assay with MOLT-4 leukemia; 19.6% in the assay with SR leukemia.
In the case of `COc1cc(C(=C2O[C@@H]([C@H]3COC(C)(C)O3)[C@H]3OC(C)(C)O[C@@H]23)c2cc(OC)c(OC)c(OC)c2)cc(OC)c1OC`, the growth in the assay on SNB-75 CNS is 99.8%; in the assay on SNB-19 CNS, 109%; in the assay with U251 CNS, 107%; in the assay with PC-3 prostate, 90%; in the assay with SK-MEL-5 melanoma, 105%; in the assay with UACC-62 melanoma, 100%. Besides, the growth in the assay with LOX IMVI melanoma was 99.1%; in the assay with SK-MEL-2 melanoma, 158%; in the assay with EKVX NSCLC it was 98.5%; in the assay on SN12C renal, 92.9%; in the assay with UO-31 renal it was 95.8%; in the assay with TK-10 renal, 111%. Moreover, the growth is 99.8% in the assay on ACHN renal; 107% with CAKI-1 renal; 103% with CCRF-CEM leukemia; 99.8% with MOLT-4 leukemia; 90.6% with SR leukemia.
Turning to `O=[N+]([O-])c1ccc(N/N=C/c2cccc3ccccc23)nc1`, the growth in the assay on SNB-75 CNS was 93.2%; in the assay on SNB-19 CNS it was 99.2%; in the assay on U251 CNS, 93%; in the assay with PC-3 prostate, 90.7%; in the assay with SK-MEL-5 melanoma, 100%; in the assay with UACC-62 melanoma it was 91.4%. For the same compound, the growth is 97.1% with LOX IMVI melanoma; 111% in the assay with SK-MEL-28 melanoma; 103% in the assay on SK-MEL-2 melanoma; 103% in the assay with SN12C renal; 86.9% in the assay with UO-31 renal; 100% in the assay with TK-10 renal. Moreover, the growth with A498 renal is 106%; in the assay on CCRF-CEM leukemia, 14.9%; with MOLT-4 leukemia, 57.3%; in the assay on SR leukemia, 79.4%.
Turning to `O=C(/C(=C/c1ccccc1)CN1CCCCC1)c1ccccc1`, the growth in the assay on SNB-75 CNS is 30.6%; in the assay on SNB-19 CNS, 45.9%; in the assay on U251 CNS, -22.7% (active); with PC-3 prostate, -9.65% (active); in the assay with SK-MEL-5 melanoma, -86% (active); in the assay with UACC-62 melanoma, -67% (active). Moreover, the growth with LOX IMVI melanoma is -75.1% (active); in the assay on SK-MEL-28 melanoma, -63% (active); with SK-MEL-2 melanoma it was -67% (active); with EKVX NSCLC, 6.23% (active); in the assay on SN12C renal it was -47.5% (active); in the assay with UO-31 renal, -93.8% (active). For the same compound, the growth in the assay on TK-10 renal is -41.3% (active); in the assay with ACHN renal, -59.3% (active); with CAKI-1 renal, -3.31% (active); in the assay with A498 renal it was -77.1% (active); in the assay on CCRF-CEM leukemia, 7.4% (active); in the assay on MOLT-4 leukemia it was 3.27% (active). Further, the growth with SR leukemia is -12.4% (active).
Consider `CCOC1(OCC)OC(c2ccccc2)=C(C#N)C(/C=C\c2ccccc2)C1(OCC)OCC` (centres undefined), for which the growth with SNB-75 CNS is 86.6%; with SNB-19 CNS, 89.8%; with U251 CNS, 77.4%; in the assay with PC-3 prostate it was 54.9%; in the assay with SK-MEL-5 melanoma, 95.5%; in the assay on UACC-62 melanoma, 80.1%. Further, the growth is 79% in the assay on LOX IMVI melanoma; 99.8% with SK-MEL-28 melanoma; 95.3% in the assay with SK-MEL-2 melanoma; 81.3% in the assay with SN12C renal; 74% in the assay with UO-31 renal; 97.1% in the assay with TK-10 renal. In addition, the growth in the assay with ACHN renal was 83.5%; in the assay on CAKI-1 renal, 84.8%; in the assay on A498 renal, 83.7%; with CCRF-CEM leukemia, 79.1%; with MOLT-4 leukemia, 81.7%; with SR leukemia it was 52.8%.
Regarding `CCC(=O)N1C/C(=C/c2ccc(Cl)cc2)C(=O)/C(=C/c2ccc(Cl)cc2)C1`, the growth with SNB-75 CNS is 20%; with SNB-19 CNS it was -19.3% (active); with U251 CNS, -80.1% (active); in the assay with PC-3 prostate it was -44.1% (active); with SK-MEL-5 melanoma it was -64.1% (active); in the assay with UACC-62 melanoma, -74.8% (active). Besides, the growth in the assay with LOX IMVI melanoma is -85.7% (active); with SK-MEL-28 melanoma, -74.2% (active); in the assay with SK-MEL-2 melanoma, -21.5% (active); in the assay with SN12C renal it was -26.1% (active); in the assay with UO-31 renal it was -94% (active); with TK-10 renal it was -30.6% (active). In addition, the growth in the assay on ACHN renal was -50.7% (active); with CAKI-1 renal, -20.7% (active); in the assay on A498 renal it was -26.7% (active); in the assay on CCRF-CEM leukemia, -11.1% (active); with MOLT-4 leukemia it was -8.59% (active); in the assay with SR leukemia, -27.9% (active).
